# HCV inh – blocks hepatitis C virus | Huh7.5.1 HCVcc-Cre infection, luciferase reporter, 44 h | Potency, µM (highest dose often 41.8 µM), without a hit: at the top dose activity change, negative = inhibition, most hits filed as inhibitors | 3.4% of 340,000 active; active means well fitted inhibition curve with a large enough effect; inconclusive means small, poorly fitted or top-dose-only effect, or another doubt; inactive means no such curve, though single readings can be large or run the other way; further: potency means the concentration at half of the fitted maximal effect
#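 Cells (1,000/well) were plated 4 h before compound, then infected with HCVcc-Cre virus (~0.5 moi). After 44 h further culture, infection was read as luciferase luminescence following a 15 min substrate incubation at room temperature.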
# HCMV antiviral – human cytomegalovirus inhibition; activity change, negative = inhibition, % at 57.5 µM; 4.5% of 410,000 active; AID 1259415; HFF cells, HCMV-luciferase reporter, 72 h; stronger effect = lower value; in the data active means activity change below about -60%; inconclusive means no clear call, values can overlap the other calls; inactive means above about -39%
#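 Human foreskin fibroblasts infected with luciferase-reporter HCMV at MOI 1 PFU/cell, compounds at two doses. Luciferase measured 72 h post infection; normalized to buffer-only basal and Salinomycin (10uM) controls.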
# LASV entry inh – Lassa virus entry inhibition; Lassa virus pseudotype entry inhibition, cell reporter; Potency, µM (titrated, usually from 37.9 µM), for inactives: at the highest dose activity change, negative = inhibition, actives largely listed as inhibitors; 1.2% of 300,000 active; calls by dose curve; tested in HEK293 cells; further: potency means the concentration at half of the fitted maximal effect; nearly all actives have a fitted effect of over 50% in size
# VACV mCherry inh – inhibitors of vaccinia virus infection (mCherry reporter signal); Potency, µM (highest dose often 36.5 µM), without a hit: at the top dose activity change, negative = inhibition, most hits filed as inhibitors; 0.63% of 310,000 active; Vaccinia virus mCherry reporter infection, fluorescence; calls by dose curve; tested in A549 cells; further: potency means the concentration at half of the fitted maximal effect; nearly all actives have a fitted effect of over 35% in size
# VACV Venus inh – vaccinia inhibition (Venus reporter); Potency, µM (doses to about 36.5 µM), for the others: at the top dose activity change, negative = inhibition, hits mostly inhibitors; Vaccinia virus Venus reporter expression, fluorescence; 0.46% of 330,000 active; calls by dose curve; tested in A549 cells; further: potency means the concentration at half of the fitted maximal effect; nearly all actives have a fitted effect of over 30% in size
# MARV entry inh – blocks Marburg virus binding to or entry into cells. Marburg virus pseudotyped entry inhibition, cell reporter. Potency, µM (top dose mostly 37.8 µM), inactives show top-dose activity change, negative = inhibition, hits mostly inhibitors. 1.8% of 300,000 active. AID 540276; calls by dose curve; tested in HEK293 cells; further: potency means the concentration at half of the fitted maximal effect
# * = called active by the depositor; i = inactive; ? = inconclusive; nt = no result given; [ ] = another dose, or the depositor's remark. Shown are actives, neighbours in structure and some others; about 7.8% of the full set was active somewhere. On the % scale 0 is the no-effect control and ±100 the full control effect.
SMILES,HCV inh,HCMV antiviral,LASV entry inh,VACV mCherry inh,VACV Venus inh,MARV entry inh
Cn1nc(-c2ccc(Cl)cc2)c2cc(C(=O)NCCCN3CCCC3)sc21,13µM*,nt,nt,-28%,?,nt
O=C(NCCN1CCOCC1)c1cnn(-c2ncc3c(n2)-c2ccccc2CC3)c1C1CC1,nt,nt,nt,-12%,-8%,nt
Cc1cccc(NC(=O)C2CCN(c3nc4ccccc4[nH]3)CC2)c1C,nt,0,5%[46.1 µM],-6%,-6%,nt
COc1cc(C(=O)N2CCc3c([nH]c4ccccc34)C2c2ccc(F)cc2)cc(OC)c1OC (stereo not given),nt,29,8.9µM*,-16%,-7%,nt
Cn1c(SCC(=O)N2c3ccccc3CCc3ccccc32)nnc1-c1cc2ccccc2cc1O,?,-65*,-15%,-13%,?,?
CCCCN1C(=O)/C(=C/C=C/c2ccco2)C(=O)NC1=S,-5%,20,6%,-15%,50%,2%[46.1 µM]
Cc1cc(C)c(C(=O)Nc2ccc3c(c2)OCCO3)c(C)c1,nt,67,nt,-6%,-14%,nt
O=C(NCCN1CCCCC1)[C@H]1[C@H](CO)[C@H]2Cn3c(cccc3=O)[C@@H]1N2C(=O)C1CC1,nt,-5,nt,nt,nt,nt
Cc1cccc(CNC(=O)CN2C(=O)C3CCCCN3c3ccc(C(=O)N4CCCC4)cc32)c1 (stereo not given),nt,0,2%[46.1 µM],-6%,-14%,nt
COc1ccc2c(C)cc(Sc3nnnn3-c3ccccc3)nc2c1,-2%,-101*,0.79µM*,?,-13%,14%
CC1(C(=O)NCc2ccccc2)CSCC(=O)N1C1CCN(Cc2ccccc2)CC1 (stereo not given),nt,-27,nt,-19%,-6%,nt
CCc1ccc(OCC(=O)NC(NC(=S)Nc2ccc(C)cc2C)C(Cl)(Cl)Cl)cc1 (stereo not given),?,-64*,-27%,nt,?,?
N#CC1=C(SCC(=O)c2ccc(Cl)cc2)NC2=C(C(=O)CCC2)C1c1ccco1 (stereo not given),?,-40,?,?,?,?
CCCCNC1=CC(=O)C(=O)c2ccccc21,11µM*,-35,?,nt,nt,16µM*
CCOc1ccc(N2C(=O)CS(=O)(=O)C23C(=O)N(Cc2cccc(Cl)c2)c2ccccc23)cc1 (stereo not given),nt,-14,-9%[46.1 µM],-9%,-9%,nt
COc1cc(Nc2nccc3[nH]c(-c4cccc(C(C)C)c4)nc23)cc(OC)c1OC,nt,-14,nt,nt,nt,nt
CCOCC(=O)Nc1ccc(-c2cn3c(C)csc3n2)cc1,nt,?,3%[46.1 µM],-9%,-5%,nt
CCOc1ccc(CCN2C(=S)N([C@@H](CC(C)C)CN3CCCC3CN3C(=S)NC[C@@H]3CC(C)C)C[C@@H]2Cc2ccccc2)cc1 (stereo not given in full),5.6µM*,3,nt,i,-18%,nt
O=C(c1cc(-c2ccc(Cl)cc2Cl)on1)N1CCCCCC1,6%,60,?,-18%,-19%,?
COc1ccccc1N(C)S(=O)(=O)c1ccc(Cl)c(C(=O)OCc2c(C)noc2C)c1,0%,-31,11µM*,-10%,-26%,?
CSc1nnc(CNC(=O)c2c(-c3ccccc3)noc2C)n1-c1ccc(F)cc1,nt,nt,nt,-19%,-1%,nt
O=C(NCc1nnc2n1CCN(Cc1ccc(C(F)(F)F)cc1)CC2)c1ccccn1,nt,nt,nt,-5%,4%,nt
CC1CCCCN1S(=O)(=O)c1ccc(C(=O)Nc2nnc(-c3ccncc3)o2)cc1 (stereo not given),-18%,-71*,?,-19%,-18%,?
COc1cc(C(=O)NC(c2ccccc2)c2ccccc2)cc(Cl)c1OC,5%,21,-7%,-14%,-5%,0%
CC(C)Oc1ccc(CCC(=O)N/N=C/c2ccncc2)cc1,-17%,-6,1µM*,-7%,-9%,1%[46.1 µM]
Cc1ccc(C(=O)Nc2ccc3c(c2)OCCO3)c(C)c1,-16%,?,?,i,10%,1.3µM*
Cn1cc(S(=O)(=O)c2cccc(Cl)c2)c(=O)c2cc(F)c(N3CCCCC3)cc21,nt,-61*,-2%[46.1 µM],-3%,-14%,nt
COc1ccc(/C=C/c2nccc3ccccc23)cc1OC,nt,nt,nt,-22%,-15%,nt
O=C(NCc1ccc(F)cc1)c1cc(Sc2ccc(F)cc2F)nc2ccccc12,nt,15,?,-9%,-14%,nt
COc1cccc(CCNC(=O)c2c(O)nc3ccccn3c2=O)c1,nt,?,nt,8%,11%,?

# Assay outcomes from PubChem BioAssay.
